# Compound activity deposited in PubChem BioAssay by National Center for Advancing Translational Sciences (NCATS).
# Most compounds without a hit are left out; they make up all but 19% or so of the library.
# BCR signal inh: inhibitors of chronic active B-cell receptor signaling | Potency, µM (doses to about 46.1 µM), without a hit: top-dose activity change, negative = inhibition, usual class: inhibitors | actives 0.05% (n = 340,000) | AID 493014 | ABC-DLBCL IkBa-CBG/CBR reporter, luminescence ratio, 4 h; active = well fitted inhibition curve with a large enough effect in the signal ratio, with a control signal flat, not every such curve was filed as active; inconclusive = small, poorly fitted or top-dose-only effect, or effect the other way, or a change in a side signal; the % refers to the signal ratio;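 also: potency is read from the fitted curve at half-maximal effect; plate controls were basal doxycycline-induced cells for no effect and cells given 10 µM MG132 for full effect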
#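 TMD8 ABC-DLBCL cells carrying doxycycline-inducible green luciferase fused to IkappaBalpha plus unfused red luciferase were exposed to compounds (up to 46 uM) for 4 hrs at 37C. Activity came from the overlap-corrected green/red luminescence ratio.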
# TDP1 cell CPT: growth inhibition of DT40 Tdp1-/-;hTDP1 cells with camptothecin (screen for TDP1 inhibitors); Potency, µM (top dose mostly 46.2 µM), for the others: at the highest dose activity change, negative = growth inhibition, usual class: inhibitors; chicken DT40 Tdp1-/-;hTDP1 cells + 20 nM CPT, ATP luminescence, 48 h; AID 686979; actives 12% (n = 420,000); also: potency is read from the fitted curve at half-maximal effect; % is scaled to controls: 0 for no effect and ±100 for the full control effect; nearly all actives have a fitted effect of over 55% in size
#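 Cell growth measured by CellTiter-Glo luminescence after a minimum 48 h, 37 C compound exposure with 20 nM CPT in Tdp1-knockout DT40 cells stably expressing hTDP1, seeded 400/well; qHTS titration format.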
# IL1B secr inh: inhibitors of inflammasome signaling (IL-1 beta secretion); THP-1 LPS/ATP IL-1B secretion, AlphaLISA, 16 h; stronger effect = lower value; activity change, % at 57.5 µM; actives 4.7% (n = 360,000); AID 743279; in the data active = activity change below about -50%; inconclusive = mostly about -30% to -49%; also: % is scaled to controls: 0 for no effect and ±100 for the full control effect
#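 THP-1 cells pretreated 1 hr with compounds (up to 57.5 uM final), then stimulated with LPS (250 ng/mL final) plus ATP (1.25 mM final); secreted IL-1B measured by AlphaLISA after 16 hr, decreased signal indicating inhibition.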
# SW480 rereplic: DNA re-replication induction in SW480 cells; SW480 DNA re-replication, Hoechst DNA content imaging, 48 h; Potency, µM (top dose mostly 46.1 µM), without a hit: at the highest dose re-replication activation, most hits filed as activators; actives 1.8% (n = 340,000); AID 624297; also: potency is read from the fitted curve at half-maximal effect; % of control where 0% means no effect; nearly all actives have a fitted effect of over 55% in size
#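 Hoechst fluorescence of nuclei (405 nm excitation, 500-530 nm emission) measured by plate-scanning imager after 48 hr compound exposure at 37 C; re-replication scored as increased number of nuclei with elevated intensity.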
# MCF10A rereplic: induces DNA re-replication in MCF 10a normal breast cells | actives 2.9% (n = 350,000) | Potency, µM (top dose mostly 46.1 µM), for the others: at the highest dose activity, positive = re-replication, hits mostly activators | MCF 10A DNA re-replication, Hoechst nuclear intensity, 48 h; also: potency is read from the fitted curve at half-maximal effect; % of control where 0% means no effect; nearly all actives have a fitted effect of over 50% in size
# DT40 TDP1 no CPT: qHTS for Inhibitors of human tyrosyl-DNA phosphodiesterase 1 (TDP1): qHTS in cells in absence of CPT | AID 686978, 2013 | Potency, µM (titrated, usually from 46.2 µM), for the others: at the top dose activity change, negative = growth inhibition, usual class: inhibitors | DT40 Tdp1-/- hTDP1 cells, no CPT, ATP luminescence, 48 h | actives 15% (n = 420,000); also: potency is read from the fitted curve at half-maximal effect; % is scaled to controls: 0 for no effect and ±100 for the full control effect; nearly all actives have a fitted effect of over 55% in size
#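 Chicken DT40 Tdp1-/- cells complemented with human TDP1, screened without camptothecin (DMSO vehicle only), 400 cells/well. Compounds pin-transferred, cells incubated at 37 °C for at least 48 hr. Growth read as ATP-dependent luminescence (CellTiter-Glo, 30 min at RT).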
# An asterisk follows results filed as active; ? = inconclusive; . = not tested or not shown; [ ] = another dose, or the depositor's remark. Unless noted, calls follow the shape of the dose curve; as a rule, active = well fitted curve in the direction sought with a large enough effect; inconclusive = small, poorly fitted or top-dose-only effect, or another doubt; inactive = no such curve, though single readings can be large; an effect the other way counts as inactive or inconclusive.
SMILES,BCR signal inh,TDP1 cell CPT,IL1B secr inh,SW480 rereplic,MCF10A rereplic,DT40 TDP1 no CPT
CS(=O)(=O)N1CCCCC1c1cc(C(=O)Nc2ccc3c(c2)OCO3)no1 (configuration not stated),.,-13%,-25,.,.,-15%
CCc1nc2c(OCc3cccc(Cl)c3)cccn2c1N(C)C(=O)C(C)C,.,16µM*,22,.,.,18µM*
COc1cccc(C(=O)NC2CC3CCCC(C2)N3S(=O)(=O)c2ccccc2)c1 (configuration not stated),-4%,13µM*,1,0%,6%,12µM*
Cc1nn(CC(O)COc2ccc3c(c2)CCC3)c(C)c1C (configuration not stated),?,?,-15,20%,16%,21µM*
CCc1ccc(NC(=O)CC2C(=O)N(c3ccc(C)cc3)C(=O)N2CCc2ccncc2)cc1 (configuration not stated),1%,?,-3,2%,-1%,23µM*
CCCCC(=O)N1CC(=O)Nc2ccc(F)cc2C1c1ccc(F)cc1 (configuration not stated),-4%,?,-1,-4%,-1%,?
Cc1cc(N)n(-c2ccccn2)n1,0%,2%,1,-7%,-3%,-11%
CN(C(=O)CN1CCN(c2cnn(-c3ccccc3)c(=O)c2Cl)CC1)C1CCS(=O)(=O)C1 (configuration not stated),3%,-4%,9,-7%,1%,3%
CCCC1OC2CC3C4CCC5=CC(=O)C=CC5(C)C4C(O)CC3(C)[C@]2(C(=O)CO)O1 (some centres not stated),.,16µM*,.,.,.,?
CCOc1ccc(-c2cc(C(=O)NCCc3ccccc3)c3c(-c4ccc(C)cc4)[nH]nc3n2)cc1,.,12µM*,.,.,.,15µM*
Cn1c(=NC(=O)CS(=O)(=O)c2ccccc2)sc2cc(F)ccc21,.,?,27,.,.,?
C=CCCC(=O)N1C[C@H]2CON(C)[C@H]2C[C@H]1c1cccc(N2CCOCC2)c1,.,0%,-2,.,.,-3%
COc1ccc(-c2csc(C(C)(O)c3cccc(F)c3)n2)cc1 (configuration not stated),.,18µM*,-5,.,.,13µM*
COc1ccc(C(=O)CSc2nnc(NC(=O)C3CC(=O)N(c4ccccc4)C3)s2)cc1 (configuration not stated),1%,-18%,10,2.9µM*,6%,?
CCCCN(CC)CCCNC(=O)c1ccc(CS(=O)(=O)c2ccccc2C)o1,0%,-4%,17,-3%,2%,24%
O=C(NCCn1cc(SCc2ccc(F)cc2)c2ccccc21)c1c(F)cccc1F,?,?,-61*,-2%,?,?
O=C(CN1C(=O)CCC1=O)Nc1nc(-c2nc3ccccc3s2)cs1,16%,11%,-57*,-6%,1%,-14%
C[C@@H](NC(=O)c1[nH]cnc1C(=O)Nc1ccon1)c1ccccc1,6%,16µM*,75,-17%,3%,?
NNc1nc(Nc2ccccc2)nc(N2CCCCC2)n1,0%,?,?,22%,-2%,?
COC(=O)Cc1c[nH]c2cccc(OCC(O)CN(Cc3ccccc3)C(C)C)c12 (configuration not stated),8%,?,-18,10%,13%,?
CCOC(=O)C[C@H]1c2ccccc2S(=O)(=O)N1Cc1ccc(Cl)cc1,.,11µM*,14,-2%,18%,18µM*
Cc1sc2ncn(CC(=O)Nc3cccc(C(F)(F)F)c3)c(=O)c2c1S(=O)(=O)N1CCN(C)CC1,.,?,.,.,.,-87%
Cc1ccccc1-c1noc(N)c1C#N,?,26µM*,-28,5.2µM*,16µM*,?
O=C(OCc1cc(=O)n2nc(-c3cccs3)sc2n1)c1ccccc1,.,7%,.,.,.,-17%
CC(C)CCn1c(SCC(=O)c2ccccc2)nc2c1c(=O)[nH]c(=O)n2C,.,?,21,-3%,-1%,-36%
SMILES,BCR signal inh,TDP1 cell CPT,IL1B secr inh,SW480 rereplic,MCF10A rereplic,DT40 TDP1 no CPT
NNc1nccc(Nc2ccccc2C(=O)O)n1,?,-10%,-67*,-1%,-4%,-22%
COc1cccc(OCC(=O)N2CCCc3ccccc32)c1,?,?,-3,-3%,13%,-28%
CCOCCCn1c(SCC(=O)Nc2ccccc2CC)nc2ccccc2c1=O,0%,16µM*,.,.,.,16µM*
COc1cc(/C=N/NC(=O)CCn2c3ccccc3c3ccccc32)ccc1O,?,?,?,-11%,-1%,23µM*
Cc1cccc(NC(=O)CCCn2cc([N+](=O)[O-])cn2)n1,-13%,-18%,16,-7%,1%,3%
Fc1cccc(Nc2ncnc3[nH]ncc23)c1,?,-6%,50,-25%,4.1µM*,-15%
O=C(c1ccc(Cl)c(S(=O)(=O)N2CCOCC2)c1)N1CCN(c2ccccc2)CC1,3%,?,2,1%,?,?
CCN(CC)c1cc2c(c3c1ccn3C)C1CCC2O1 (configuration not stated),.,-11%,2,.,.,-18%
COc1cccc(/C=N\NC(=O)C2C(=O)NCC2c2ccccc2)c1O (configuration not stated),0%,?,44,?,14%,23µM*
COc1cc2nc(N3CCCN(C)CC3)nc(NC3CCN(Cc4ccccc4)CC3)c2cc1OC,.,2.5µM*,.,.,.,4µM*
O=C(COc1ccccc1C(=O)Nc1ccccc1)Nc1ccc(-c2ccccc2)cc1,.,?,.,.,.,11µM*
CCCCn1nnnc1C(c1cccc2ccccc12)N1CCN(C/C=C/c2ccccc2)CC1 (configuration not stated),.,?,-59*,.,.,21µM*
O=C(Nc1ccccc1F)c1nc(S(=O)(=O)Cc2ccccc2F)ncc1Cl,.,1.3µM*,.,.,.,0.92µM*
COc1cc(/C=C/CNC[C@H]2O[C@@H](n3cnc4c(N)ncnc43)[C@H](O)[C@@H]2O)ccc1O,.,-30%,-12,.,.,13µM*
CCCCNC(=O)CCCCCn1c(=O)[nH]c2ccccc2c1=O,-6%,-28%,.,.,.,?
CC1=C(C(=O)Nc2ccc(C)cc2C)C(c2ccc(Br)cc2)n2ncc(C(=O)Nc3cccc(C)c3)c2N1 (configuration not stated),.,-4%,.,.,.,?
